The panel holds about 83,000 compounds, 20% with a hit somewhere; the sample as a whole holds those more often.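 Values shown are percent growth following 48 h exposure of cells in 96-well plates to a single concentration of compound; below 10 was considered active.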 Activity calls are given as the source filed them.
Key:
Test in all cases: NCI-60 one-dose screen, 48 h (100 = growth as untreated, 0 = no growth, -100 = all killed)
Details in all cases: 10 µM unless noted
[1] = system: SR leukemia
[2] = system: RPMI-8226 leukemia
[3] = system: OVCAR-8 ovarian
[4] = system: OVCAR-5 ovarian
[5] = system: OVCAR-4 ovarian
[6] = system: SK-OV-3 ovarian
[7] = system: IGROV1 ovarian
[8] = system: OVCAR-3 ovarian
[9] = system: HS 578T breast
[10] = system: NCI/ADR-RES ovarian

Measured: growth

O=C(O)CC1S/C(=N/N=C/c2nc3ccccc3s2)NC1=O (stereo not given)
inactive: [1] 79.8% | [2] 88.8% | [3] 98.5% | [4] 123% | [5] 82.1% | [6] 122% | [7] 103% | [8] 88.4% | [9] 90.9% | [10] 99.3%

CN1C(=O)/C(=C/c2ccco2)S/C1=N/c1nccs1
inactive: [1] 89.5% | [2] 115% | [3] 104% | [4] 110% | [5] 97.8% | [6] 106% | [7] 106% | [8] 114% | [9] 111% | [10] 101%

COc1ccc(-n2c(NC(=O)N3CCN(C)CC3)c(C#N)c3ccccc32)cc1
inactive: [1] 31.5% | [2] 41.6% | [3] 66.8% | [4] 55.1% | [5] 43.3% | [6] 55% | [7] 34.2% | [8] 42.6% | [9] 27.3% | [10] 59.5%

COc1c(B(O)O)cc(F)cc1-c1nc2c(F)cc3[nH]ncc3c2c2c1CCCC2
inactive: [1] 33% | [3] 10.2% | [4] 15.9% | [5] 39.4% | [6] 25.1% | [7] 14.6% | [8] 18.6% | [9] 11.4% | [10] 17.4%
active: [2] -5.25%

O=CNc1ccc(-n2cnc3cc(-c4ccc(O)cc4)ccc32)cc1
inactive: [1] 55.9% | [2] 66.1% | [3] 82.4% | [4] 94.7% | [5] 74.9% | [6] 111% | [7] 118% | [8] 68.6% | [9] 93.3% | [10] 81.6%

O=S(=O)(c1nc(-c2ccc(Br)cc2)oc1-c1ccc(Cl)cc1)N1CCCC(O)C1 (stereo not given)
inactive: [1] 37.2% | [2] 29.7% | [3] 68.4% | [4] 87.8% | [5] 43% | [6] 101% | [7] 87.8% | [8] 63.1% | [9] 82.1% | [10] 31.3%

N#Cc1c(NC(=O)N2CCOCC2)n(-c2ccc(OC(F)(F)F)cc2)c2cc(F)ccc12
inactive: [1] 80% | [2] 57.9% | [3] 99.1% | [4] 88.2% | [5] 87% | [6] 120% | [7] 105% | [8] 111% | [9] 102% | [10] 80.5%

CCCCNC(=S)Nc1ccc(OCc2nc3ccc(Cl)cc3[nH]2)cc1
active: [1] 2.29% | [2] -0.388%
inactive: [3] 38.7% | [4] 28.2% | [5] 21.5% | [6] 75.4% | [7] 12.9% | [8] 13.6% | [9] 28.5% | [10] 21.6%

CCCCN1C(=O)/C(=C\C(=O)c2cc3ccccc3oc2=O)c2ccccc21
inactive: [2] 23.7% | [3] 67.3% | [4] 96.7% | [5] 83.9% | [6] 110% | [7] 70.2% | [8] 34.3% | [9] 75.6% | [10] 67.5%
active: [1] -2.51%

Cc1ccc(/C=C/C(=O)c2ccc(S(=O)(=O)NCCNc3nc(N(C)C)nc(N4CCOCC4)n3)cc2)cc1
active: [1] -36.4% | [2] -15.6%
inactive: [3] 88.8% | [4] 97.6% | [5] 91.6% | [6] 90.5% | [7] 102% | [8] 109% | [9] 97.9% | [10] 86.2%

O=C(Cn1c(-c2ccccc2)nc2ccccc21)N=Nc1c(O)[nH]c2ccc(Br)cc12
active: [1] -25.7% | [3] -39.2% | [4] 0.0575% | [5] -62.1% | [6] -47.9% | [7] -41.8% | [8] -22.5% | [9] -28.8% | [10] -55.7%
inactive: [2] 21.9%

NS(=O)(=O)c1ccc(Nc2nc(SCC(=O)c3ccc(F)cc3)nc3ccccc23)cc1
inactive: [1] 19.6% | [2] 30.6% | [3] 52.9% | [4] 78.1% | [5] 37.3% | [6] 67.3% | [7] 46.4% | [8] 47.1% | [9] 53.1% | [10] 28.7%

Cc1ccc(C2CC(c3ccc(NC(=S)Nc4ccccc4)cc3)=NN2c2ccc(S(N)(=O)=O)cc2)cc1 (stereo not given)
active: [2] 7.06% | [8] 2.37% | [10] 7.5%
inactive: [1] 17.8% | [3] 26% | [4] 16.2% | [5] 27.1% | [6] 41.5% | [7] 19.2% | [9] 31.7%

O=C(CSc1nc2sc3c(c2c(=O)n1-c1ccc(Cl)cc1)CCCC3)NNC(=O)c1ccc(Br)cc1
inactive: [1] 34.4% | [2] 81.3% | [3] 34.3% | [4] 58.8% | [5] 64% | [6] 80.8% | [7] 60.3% | [8] 112% | [9] 56.7% | [10] 66%

Nc1nnc(CS(=O)(=O)c2ccccc2)s1
inactive: [1] 108% | [2] 103% | [3] 97.4% | [4] 109% | [5] 121% | [6] 104% | [7] 101% | [8] 104% | [9] 86% | [10] 104%

CC(C)C[C@H](NC(=O)[C@@H]1CCCCCCCCCCC(=O)N[C@@H](CC(=O)N2CCC[C@@H]2C2CCCC2)C(=O)N1)B(O)O
active: [1] -14.3% | [3] -17.4% | [4] -36.8% | [5] -13% | [6] -7.33% | [7] -58.2% | [8] -46.5% | [9] 3.6% | [10] 1.84%
inactive: [2] 22%

Fc1ccc(F)c(CNc2nc(SCCN3CCOCC3)nc3c2cnn3CC(Cl)c2ccc(Br)cc2)c1 (stereo not given)
active: [1] 0.635% | [2] 2.73%
inactive: [3] 31.9% | [4] 63% | [5] 23.2% | [6] 47% | [7] 45.6% | [8] 45.2% | [9] 23.4% | [10] 22.8%

CN(C)CCOc1ccc(C(=O)C2[C@H](c3ccc(Cl)cc3)[C@@H](c3ccccc3)NC23C(=O)Nc2ccc(Cl)cc23)cc1 (stereo not given in full)
active: [1] -77.4% | [2] -43.6% | [3] -67.9% | [4] -79.2% | [5] -91.5% | [6] -86.4% | [7] -87% | [8] -51.4% | [9] -29.4% | [10] -90.7%

CCOC(=O)/C(F)=C/C1CC1CCc1ccc(OCC)cc1 (stereo not given)
inactive: [1] 78.6% | [2] 99.3% | [3] 101% | [4] 108% | [5] 94.8% | [6] 75.3% | [7] 92.5% | [8] 103% | [9] 94.5% | [10] 101%

N#CC1=C(c2cccs2)Nc2c(c(-c3ccccc3)nn2-c2ccccc2)C12C(=O)Nc1ccccc12 (stereo not given)
inactive: [2] 34.5% | [3] 24.2% | [4] 57.7% | [5] 29.2% | [6] 28.4% | [7] 50.7% | [8] 12.7% | [10] 61.6%
active: [1] 1.46% | [9] 4.59%

CC(=O)C[n+]1cccc2c3ccccc3ccc21
inactive: [1] 66.3% | [2] 64% | [3] 81.5% | [4] 103% | [5] 63.8% | [6] 96.1% | [7] 95.2% | [8] 70% | [9] 102% | [10] 107%

Cc1ccc(C(C)C)cc1Oc1cccc(-c2c(-c3ccc(C(F)(F)F)cc3)ncn2C2CCNCC2)n1
active: [1] -75.5% | [2] -59% | [3] -66.9% | [4] -69.5% | [5] -89% | [6] -93.7% | [7] -91.5% | [8] -69.2% | [9] -63.1% | [10] -83%

C=CC(=O)N1CCN(c2ccc3nc4c(nc3c2C(F)(F)F)C(=O)c2ncccc2C4=O)CC1
inactive: [1] 33.2% | [6] 91.1% | [9] 75.8% | [10] 47.5%
active: [2] -20.2% | [3] -9.34% | [4] 2.97% | [5] -96.4% | [7] -42.6% | [8] -15.3%

O=C(NN1C(=O)/C(=C/C=C/c2ccc([N+](=O)[O-])o2)SC1=S)c1ccc(O)cc1
active: [1] -7.52% | [2] -26.1% | [3] -70.9% | [4] -98.7% | [5] -99.8% | [6] -98.9% | [7] -95.6% | [8] -88.6% | [9] -1.61% | [10] -22.3%

CC[C@]12C=CCN3CC[C@@]4(c5ccc(OC)cc5N(C)[C@H]4[C@@](O)(C(=O)OC)[C@@H]1OC(=O)CCC[P+](c1ccc(OC)cc1)(c1ccc(OC)cc1)c1ccc(OC)cc1)[C@@H]32
active: [2] -45.5% | [3] -86.2% | [4] -96.5% | [5] -75.3% | [6] -85.1% | [7] -92.1% | [8] -73.6% | [9] -65.4%
inactive: [1] 15% | [10] 79.9%

CC1=C(C(=O)OCc2ccccc2)C(c2cccc3ccccc23)n2c(nc3ccccc32)N1 (stereo not given)
inactive: [1] 19% | [2] 15.3% | [3] 31.2% | [4] 41% | [5] 46.7% | [6] 25.2% | [7] 31.3%
active: [8] -6.62% | [9] 5.52% | [10] -6.92%

— PubChem BioAssay (NCI)
